Data taken from PubChem BioAssay (Tox21).
Inconclusive results are not listed. Activity calls are given as the source filed them. Unless noted, the call rests on the fitted dose curve; in most records, active means well fitted curve in the direction sought with a large enough effect in the repeat runs; inconclusive means weak or mixed curves; inactive means no such curve, though single readings can be large; an effect the other way counts as inactive or inconclusive.

What was measured:
[1] = qHTS assay to identify small molecule agonists of the vitamin D receptor (VDR) signaling pathway - cell viability counter screen (AID 743224); further: series mostly up to about 63 µM; nearly all actives have a fitted effect of over 50% in size
How it was run: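 In parallel with the bla FRET readout, cytotoxicity toward VDR-bla cells after 16 h compound exposure was assessed by CellTiter-Glo, with luminescence recorded after a 30 min room-temperature incubation.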

[2] = qHTS assay to identify small molecule antagonists of the vitamin D receptor (VDR) signaling pathway - cell viability counter screen (AID 743225); further: nearly all actives have a fitted effect of over 50% in size
How it was run: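 Parallel cytotoxicity test: VDR-UAS-bla HEK 293T, 3 nM (final) 1-alpha,25-dihydroxyvitamin D3 with test compound, 16 h, 37C. Endpoint is CellTiter-Glo luminescence in the same wells.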

[3] = qHTS assay to identify small molecule agonists of the NFkB signaling pathway (AID 1159509; active means well fitted curve in the direction sought with a large enough effect in the signal ratio in the repeat runs, not every such curve was filed as active; the % refers to the signal ratio; further: series mostly up to about 61 µM)
How it was run: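 Beta-lactamase reporter assay run in quantitative high-throughput format on an NF-kB-responsive ME-180 line, with 5 hr compound treatment and a FRET-based blue/green fluorescence readout.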

[4] = qHTS assay to identify small molecule agonists of the NFkB signaling pathway - cell viability counter screen (AID 1159515; calls by dose curve; further: series mostly up to about 61 µM; nearly all actives have a fitted effect of over 55% in size)
How it was run: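 Plate 2,000 NFkB-bla ME-180 cells/well; incubate overnight. Add compounds, 5 hr at 37 C. Add FRET substrate, 1.5 hr RT. Add CellTiter-Glo, 30 min RT; read luminescence.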

[5] = qHTS assay to identify small molecule agonists of the endoplasmic reticulum stress response signaling pathway (AID 1159516; active means well fitted activation curve with a large enough effect in the signal ratio in the repeat runs, not every such curve was filed as active; the % refers to the signal ratio)
How it was run: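 Beta-lactamase expression from the ER stress response element in HeLa reporter cells is quantified with the LiveBLAzer B/G FRET substrate, read at 405 nm excitation after 2 hr at room temperature, following 5 hr compound treatment at 37 C.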

[6] = qHTS assay to identify small molecule agonists of the endoplasmic reticulum stress response signaling pathway - cell viability counter screen (AID 1159517; calls by dose curve; further: series mostly up to about 61 µM; nearly all actives have a fitted effect of over 50% in size)
How it was run: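 After overnight attachment, ESRE-bla HeLa cells were treated with Tox21 library compounds for 5 hr. CellTiter-Glo luminescence, read 30 min post-addition at room temperature, reported viability.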

[7] = qHTS assay to identify small molecule antagonists of the retinoid-related orphan receptor gamma (ROR-gamma) signaling pathway - cell viability counter screen (AID 1159520); further: nearly all actives have a fitted effect of over 50% in size
How it was run: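 Cytotoxicity was read from cellular ATP (CellTiter-Glo luminescence) after 16 hr at 37 C with 1 uM doxycycline induction. The inducer was added 2 hr after compound transfer to Tet-on ROR gamma CHO cells.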

[8] = biological target: Nuclear receptor ROR-gamma (Homo sapiens) (UniProt P51449); experiment: qHTS assay to identify small molecule antagonists of the retinoid-related orphan receptor gamma (ROR-gamma) signaling pathway (AID 1159521)
How it was run: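 Decreased RORE-driven luciferase luminescence indicates antagonism. Tet-on RORγ CHO cells received compound, then 1 uM final doxycycline 2 h later; signal read after 16 h incubation.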

[9] = qHTS assay to identify small molecule agonists of the AP-1 signaling pathway - cell viability counter screen (AID 1159525; calls by dose curve; further: nearly all actives have a fitted effect of over 55% in size)
How it was run: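 Intracellular ATP by Cell Titer Glo luminescence (30 min, RT) in the same ME-180 AP-1-bla wells after the 5 h compound exposure at 37 °C. Normalised to tetra n-octyl ammonium bromide and DMSO controls.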

[10] = qHTS assay to identify small molecule agonists of the AP-1 signaling pathway (AID 1159526; calls by dose curve)
[11] = biological target: Retinoic acid receptor RXR-alpha (Homo sapiens) (UniProt P19793); experiment: qHTS assay to identify small molecule agonists of the RXR signaling pathway (AID 1159527; calls by dose curve; further: nearly all actives have a fitted effect of over 35% in size)
Retinoic acid receptor RXR-alpha (Homo sapiens), sequence (P19793 whole entry, looked up): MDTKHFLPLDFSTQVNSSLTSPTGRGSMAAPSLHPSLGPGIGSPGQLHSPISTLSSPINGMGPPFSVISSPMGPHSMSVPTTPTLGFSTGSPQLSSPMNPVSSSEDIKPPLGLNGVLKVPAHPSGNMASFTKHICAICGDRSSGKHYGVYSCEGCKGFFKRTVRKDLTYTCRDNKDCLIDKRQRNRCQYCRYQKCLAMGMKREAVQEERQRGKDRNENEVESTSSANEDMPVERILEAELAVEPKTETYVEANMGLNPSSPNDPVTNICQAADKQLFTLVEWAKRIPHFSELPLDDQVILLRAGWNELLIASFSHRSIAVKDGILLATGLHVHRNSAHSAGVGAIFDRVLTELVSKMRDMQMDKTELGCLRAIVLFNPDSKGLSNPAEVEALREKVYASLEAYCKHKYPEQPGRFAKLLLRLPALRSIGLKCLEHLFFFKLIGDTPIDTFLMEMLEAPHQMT
How it was run: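 16 hr incubation of compound-treated RXR-alpha-UAS-bla HEK 293T cells (2% charcoal-stripped FBS, 37 C) preceded a 2 hr room-temperature LiveBLAzer FRET substrate step and blue/green fluorescence measurement.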

[12] = qHTS assay to identify small molecule agonists of the RXR signaling pathway - cell viability counter screen (AID 1159529)
How it was run: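 In this parallel viability measure, GeneBLAzer RXR-alpha HEK 293T cells (2% charcoal-stripped FBS) were given a 5 hr preincubation, treated with compounds 16 hr at 37 C, and read by CellTiter-Glo luminescence.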

[13] = qHTS assay to identify small molecule antagonists of the retinoic acid receptor (RAR) signaling pathway (AID 1159552; further: nearly all actives have a fitted effect of over 50% in size)
How it was run: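 C3RL4 RARE-luc cells, overnight plating; retinol 1 uM final added right after compound; 6 hr 37 C; luciferase read at 30 min RT.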

[14] = qHTS assay to identify small molecule agonists of the retinoic acid receptor (RAR) signaling pathway (AID 1159553)
How it was run: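 Compounds dissolved in DMSO were pinned onto C3RL4 cells seeded the previous day, and plates were held 6 hr at 37 C. RARE-driven luciferase output was then read by luminescence.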

[15] = qHTS assay to identify small molecule antagonists of the estrogen related receptor (ERR) signaling pathway - cell viability counter screen (AID 1224818);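 further: series mostly up to about 46 µM; viability measured after 17.5 h of compound exposure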
How it was run: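 Cytotoxicity check run alongside the ERR antagonist screen: cells exposed to test compounds 17.5 h at 37 C, viability taken as CellTiter-Fluor fluorescence intensity.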

[16] = qHTS assay to identify small molecule antagonists of the estrogen related receptor signaling pathway with the pleiotropic PPARgamma coactivator (PGC) cell viability counter screen (AID 1224822;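 further: series mostly up to about 46 µM; viability read after 17.5 h compound exposure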)
How it was run: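 Viable cell signal (CellTiter-Fluor, 30 min, 37 C/5% CO2) was measured in PGC/ERR cells after a 17.5 h compound incubation.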

[17] = qHTS assay to identify small molecule antagonists of the retinoid acid receptor (RAR) signaling pathway - cell viability counter screen (AID 1159551); further: nearly all actives have a fitted effect of over 35% in size
How it was run: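 Viability of C3RL4 cells is quantified from ATP by luminescence after 6 h treatment at 37 C with compounds and 1 uM retinol.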

[18] = qHTS assay to identify small molecule antagonists of the estrogen related receptor (ERR) signaling pathway (AID 1224819)
How it was run: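 ERR reporter cells were plated at 2,000 cells/well and left 6 h at 37 C/5% CO2 before pin-tool transfer of compounds in DMSO. After 18 h at 37 C, One-Glo was added and luminescence was read 30 min later at room temperature.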

[19] = qHTS assay to identify small molecule agonists of the estrogen related receptor (ERR) signaling pathway (AID 1224820)
How it was run: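 Following a 6 h settling period, 2,000 ERR cells per well receive DMSO-dissolved compounds by pin tool and incubate 18 h at 37 C; agonist activity is scored from One-Glo luminescence read 30 min post-addition.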

[20] = system: estrogen-related receptor alpha (ERRalpha) with PGC-1alpha coactivator, human; experiment: qHTS assay to identify small molecule antagonists of the estrogen related receptor signaling pathway with the pleiotropic PPARgamma coactivator (PGC) (AID 1224821; calls by dose curve)
How it was run: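 Screening used NTP's PGC/ERR cells, dosed via pin tool with compound in DMSO alongside positive and negative controls. After 18 h at 37 C, One-Glo reagent sat 30 min at room temperature before luminescence detection.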

Measured: Potency

CCNc1ccccc1
inactive: [1] | [2] | [3] | [4] | [5] | [6] | [7] | [8] | [9] | [10] | [11] | [12] | [13] | [14]

CC(=O)OCc1ccccc1
inactive: [1] | [2] | [3] | [4] | [5] | [6] | [7] | [8] | [9] | [10] | [11] | [12] | [13] | [14]

O=c1[nH]cnc2[nH]ncc12
inactive: [1] | [2] | [3] | [4] | [5] | [6] | [7] | [8] | [9] | [10] | [11] | [13] | [14] | [15] | [16]

COc1cc(OC)c(C(=O)CCCN2CCCC2)c(OC)c1
inactive: [1] | [2] | [3] | [4] | [5] | [6] | [7] | [8] | [9] | [10] | [11]

CC(C)(C)c1cc(Cc2cc(C(C)(C)C)c(O)c(C(C)(C)C)c2)cc(C(C)(C)C)c1O
inactive: [1] | [2] | [3] | [4] | [5] | [6] | [7] | [8] | [9] | [10] | [11] | [13] | [14]

CC(C)(Oc1ccc(CCNC(=O)c2ccc(Cl)cc2)cc1)C(=O)O
inactive: [1] | [2] | [3] | [4] | [5] | [6] | [7] | [8] | [9] | [10] | [11] | [17] | [15] | [18] | [19] | [20] | [16]

CCCCCCCC=O
inactive: [1] | [2] | [3] | [4] | [5] | [6] | [7] | [8] | [9] | [10] | [11] | [17]

NCCNCCN
inactive: [1] | [2] | [3] | [4] | [5] | [6] | [7] | [8] | [9] | [10] | [11] | [12] | [13] | [14]

c1ccc2c(c1)Cc1ccccc1-2
inactive: [1] | [2] | [3] | [4] | [5] | [6] | [7] | [8] | [9] | [10] | [11] | [12] | [13] | [14]

CC(=O)c1ccc(O)cc1
inactive: [1] | [2] | [3] | [4] | [5] | [6] | [7] | [8] | [9] | [10] | [11]

OC1C(O)C(O)C(O)C(O)C1O (stereo not given)
inactive: [1] | [2] | [3] | [4] | [5] | [6] | [7] | [8] | [9] | [10] | [11] | [17]

COc1ccc(CCC(C)=O)cc1
inactive: [1] | [2] | [3] | [4] | [5] | [6] | [7] | [8] | [9] | [10] | [11] | [12] | [13] | [14]

CCOC(=O)n1ccn(C)c1=S
inactive: [1] | [2] | [3] | [4] | [5] | [6] | [7] | [8] | [9] | [10] | [11] | [17] | [13] | [14]

CCOC(=O)c1ccc(N)cc1
inactive: [1] | [2] | [3] | [4] | [5] | [6] | [7] | [8] | [9] | [10] | [11] | [13]

CCOCCOCCOCCO
inactive: [1] | [2] | [3] | [4] | [5] | [6] | [7] | [8] | [9] | [10] | [11] | [12] | [13] | [14]

COc1ccccc1OCC(O)CO (stereo not given)
inactive: [1] | [2] | [3] | [4] | [5] | [6] | [7] | [8] | [9] | [10] | [11] | [17]

COc1ccc(N)c(C)c1
inactive: [1] | [2] | [3] | [4] | [5] | [6] | [7] | [8] | [9] | [10] | [11] | [17]

Cc1ccc(S(=O)(=O)N=C=O)cc1
inactive: [1] | [2] | [3] | [4] | [5] | [6] | [7] | [8] | [9] | [10] | [12] | [17] | [13] | [14]

C=CC[N+](C)(C)CC=C
inactive: [1] | [2] | [3] | [4] | [5] | [6] | [7] | [8] | [9] | [10] | [11] | [12] | [13] | [14]

COC(=O)CCCC(=O)OC
inactive: [1] | [2] | [3] | [4] | [5] | [6] | [7] | [8] | [9] | [10] | [11] | [13] | [14]

CC(=O)OC1CC(C)OC(C)O1 (stereo not given)
inactive: [1] | [2] | [3] | [4] | [5] | [6] | [7] | [8] | [9] | [10] | [11] | [17] | [13] | [14]
